Test results taken from the supplement of paper PMC9950053.
Where a name gives a salt, the structure may show the parent alone.

The molecules below were run on Danio rerio larvae (5 dpf) (assay: startle (activity period 16 minus period 15, 20-s interval sound) minus DMSO control (percentage points); higher = stronger startle response than DMSO larvae). Conditions: 10 µM; exposure time: 3 h pre-incubation + 3 h imaging.
Experimental: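 Wild-type 5 dpf zebrafish larvae (n=48 per drug, 96-well plates, 28.5 °C) were exposed to Tocris FDA-approved library compounds at 10 µM (0.1% DMSO) for 3 h before and 3 h during imaging. Images were taken every 6 s during visual (moving coloured lines) and acoustic stimuli, and larvae were tracked with the DeepLabCut-based Z-LaP Tracker. Each behavioural measure is the treated-group mean minus the DMSO vehicle control mean (n=844), in percentage points. This mapping covers compounds with 4-character plate codes.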

SMILES | startle
N[C@@H]1[C@H]2CN(c3nc4c(cc3F)c(=O)c(C(=O)O)cn4-c3ccc(F)cc3F)C[C@@H]12 [Trovafloxacin mesylate] | -8.4
CS(=O)(=O)CCNCc1ccc(-c2ccc3ncnc(Nc4ccc(OCc5cccc(F)c5)c(Cl)c4)c3c2)o1 [Lapatinib] | -0.148
CCC(=O)O[C@]1(C(=O)SCF)[C@H](C)C[C@H]2[C@@H]3C[C@H](F)C4=CC(=O)C=C[C@]4(C)[C@@]3(F)[C@@H](O)C[C@@]21C [Fluticasone propionate] | -2.41
CCCN(CCC)S(=O)(=O)c1ccc(C(=O)O)cc1 [Probenecid] | 0.405
CCOC(=O)N1CCC(=C2c3ccc(Cl)cc3CCc3cccnc32)CC1 [Loratidine] | 8.94
C[C@]12CCC(=O)C=C1CC[C@@H]1[C@@H]2[C@@H](O)C[C@@]2(C)[C@H]1CC[C@]2(O)C(=O)CO [Hydrocortisone] | 0.463
Cc1ccc(NC(=O)c2ccc(CN3CCN(C)CC3)cc2)cc1Nc1nccc(-c2cccnc2)n1 [Imatinib mesylate] | 5.71
O=C1CCc2cc(OCCCCc3nnnn3C3CCCCC3)ccc2N1 [Cilostazol] | 1.37
CCOC(=O)[C@H](CCc1ccccc1)N[C@H]1CCc2ccccc2N(CC(=O)O)C1=O [Benazepril hydrochloride] | -0.0488
CO[C@H]1/C=C/O[C@@]2(C)Oc3c(C)c(O)c4c(O)c(c5c(nc6cc(C)ccn65)c4c3C2=O)NC(=O)/C(C)=C\C=C\[C@H](C)[C@H](O)[C@@H](C)[C@@H](O)[C@@H](C)[C@H](OC(C)=O)[C@@H]1C [Rifaximin] | 1.18
CC#C[C@]1(O)CC[C@H]2[C@@H]3CCC4=CC(=O)CCC4=C3[C@@H](c3ccc(N(C)C)cc3)C[C@@]21C [Mifepristone] | 0.533
CN(CCOc1ccc(CC2SC(=O)NC2=O)cc1)c1ccccn1 (stereo not given) [Rosiglitazone] | -1.31
CN1CC(=O)N2[C@H](c3ccc4c(c3)OCO4)c3[nH]c4ccccc4c3C[C@@H]2C1=O [Tadalafil] | 8.43
CCN(Cc1ccncc1)C(=O)C(CO)c1ccccc1 (stereo not given) [Tropicamide] | -6.79
O=C(O)CCCc1ccccc1 [Sodium 4-Phenylbutyrate] | -5.61
C#C[C@]1(O)CC[C@H]2[C@@H]3CCC4=CC(=O)CC[C@@H]4[C@H]3CC[C@@]21CC [Levonorgestrel] | -4.23
CN1CCN2c3ncccc3Cc3ccccc3C2C1 (stereo not given) [Mirtazapine] | -6.05
CC/C(=C(\c1ccccc1)c1ccc(OCCN(C)C)cc1)c1ccccc1 [Tamoxifen citrate] | -1.09
CCN(CC)CCNC(=O)c1c(C)[nH]c(/C=C2\C(=O)Nc3ccc(F)cc32)c1C [Sunitinib malate] | -2.14
OC(CNCC(O)C1CCc2cc(F)ccc2O1)C1CCc2cc(F)ccc2O1 (stereo not given) [Nebivolol hydrochloride] | -4.81

SMILES | startle
C=CC(=O)N1CCC[C@@H](n2nc(-c3ccc(Oc4ccccc4)cc3)c3c(N)ncnc32)C1 [Ibrutinib] | 4.43
CC(C)C(=O)OCC(=O)[C@@]12O[C@H](C3CCCCC3)O[C@@H]1C[C@H]1[C@@H]3CCC4=CC(=O)C=C[C@]4(C)[C@H]3[C@@H](O)C[C@@]12C [Ciclesonide] | -5.21
COCCCOc1cc(C[C@@H](C[C@H](N)[C@@H](O)C[C@H](C(=O)NCC(C)(C)C(N)=O)C(C)C)C(C)C)ccc1OC [Aliskiren hemifumarate] | 0.496
COc1ccc([C@@H]2Sc3ccccc3N(CCN(C)C)C(=O)[C@@H]2OC(C)=O)cc1 [Diltiazem hydrochloride] | 1.21
CCCCCCCCc1ccc(CCC(N)(CO)CO)cc1 | -6.92
Cc1ccsc1C(=CCCN1CCC[C@@H](C(=O)O)C1)c1sccc1C [Tiagabine hydrochloride] | 7.31
C[C@H]1C[C@@H]2[C@H]([C@@H](O)C[C@@]3(C)[C@H]2CC[C@]3(O)C(=O)CO)[C@@]2(C)C=CC(=O)C=C12 [Methylprednisolone] | 0.408
CCCN(CCc1cccs1)[C@H]1CCc2c(O)cccc2C1 [Rotigotine hydrochloride] | -5.79
Cc1ccc(N(CC2=NCCN2)c2cccc(O)c2)cc1 [Phentolamine Mesylate] | -2.8
CCOC(=O)C1=C(C)NC(C)=C(C(=O)OC)C1c1cccc(Cl)c1Cl (stereo not given) [Felodipine] | 7.93
Cc1cn([C@H]2C=C[C@@H](CO)O2)c(=O)[nH]c1=O [Stavudine] | 0.235
CC(C)(C(=O)c1cccnc1)c1cccnc1 [Metyrapone] | -0.289
Nc1nc2c(ncn2COCCO)c(=O)[nH]1 [Acyclovir] | -0.609
CCOc1nc2cccc(C(=O)O)c2n1Cc1ccc(-c2ccccc2-c2noc(=O)[nH]2)cc1 [Azilsartan] | 3.25
CN/C(=N\CCSCc1nc[nH]c1C)NC#N [Cimetidine] | 5.75
O=C(NCC1CCCCN1)c1cc(OCC(F)(F)F)ccc1OCC(F)(F)F (stereo not given) [Flecainide acetate] | 4.84
C[C@]12CC[C@@H]3c4ccc(O)cc4C[C@@H](CCCCCCCCC[S+]([O-])CCCC(F)(F)C(F)(F)F)[C@H]3[C@@H]1CC[C@@H]2O (stereo not given in full) | -0.0663
CCOc1nc2cccc(C(=O)O)c2n1Cc1ccc(-c2ccccc2-c2nnn[nH]2)cc1 [Candesartan] | 11.2
Clc1ccccc1C(c1ccccc1)(c1ccccc1)n1ccnc1 [Clotrimazole] | 4.43
CC(C)(C#N)c1cc(Cn2cncn2)cc(C(C)(C)C#N)c1 [Anastrozole] | -0.0231
